{
  "source": "the supplement of paper PMC12494721",
  "note": "Counter-ions that a name gives are not always drawn. A number with no mark means an inactive call.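 The calls were made as follows: for the amine columns active = adjusted P below 0.05 in both replicates with a change the same way and a mean fold change under 0.8 or over 1.25; inactive = the rest.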",
  "data": [
    {"system": "Escherichia coli IAI1", "test": "fold change of Putrescine concentration vs plate DMSO controls (fold change (ratio)); higher = more amine produced, active = hit call of the paper (significant change in both replicates, either direction)", "conditions": "incubation time: 27 h, anaerobic, 37 °C", "in_short": "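Amines were quantified by LC–triple-quadrupole MS in dynamic MRM mode against external calibration curves, with drift correction within each batch. The samples were whole anaerobic mGAM cultures of four gut bacterial strains, grown for 27 h at 37 °C in 80 µL wells and extracted with cold acetonitrile/methanol with 0.1% formic acid, then centrifuged. Values are reported as fold change over DMSO controls on the same plate. The mean of 2 biological replicates is given.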", "values": [
      {"compound": "CC(=O)[C@H]1CC[C@H]2[C@@H]3CC=C4C[C@@H](O)CC[C@]4(C)[C@H]3CC[C@]12C", "note": "[Pregnenolone] (20 µM)", "fold change of Putrescine concentration": 1.03},
      {"compound": "CC(C(=O)O)c1ccc(N2Cc3ccccc3C2=O)cc1", "note": "(stereo not given) [Indoprofen] (20 µM)", "fold change of Putrescine concentration": 0.977},
      {"compound": "Cc1cc(O)c(C(=O)N[C@@H](C(=O)N[C@@H]2C(=O)N3C(C(=O)O)=C(CSc4nnnn4C)CS[C@H]23)c2ccc(O)cc2)cn1", "note": "[Cefpiramide] (20 µM)", "fold change of Putrescine concentration": 0.516},
      {"compound": "CC(C)=CCC1C(=O)N(c2ccccc2)N(c2ccccc2)C1=O", "note": "[Feprazone] (20 µM)", "fold change of Putrescine concentration": 1.02},
      {"compound": "COC(=O)C1=C(C)NC(C)=C(C(=O)OCCN(C)Cc2ccccc2)C1c1cccc([N+](=O)[O-])c1", "note": "(stereo not given) [Nicardipine hydrochloride] (20 µM)", "fold change of Putrescine concentration": 1.04},
      {"compound": "COCCOC(=O)C1=C(C)NC(C)=C(C(=O)OC(C)C)C1c1cccc([N+](=O)[O-])c1", "note": "(stereo not given) [Nimodipine] (20 µM)", "fold change of Putrescine concentration": 0.889},
      {"compound": "NS(=O)(=O)c1cc2c(cc1Cl)N=CNS2(=O)=O", "note": "[Chlorothiazide] (20 µM)", "fold change of Putrescine concentration": 1.05},
      {"compound": "CC(Oc1ccccc1)C(=O)N[C@@H]1C(=O)N2[C@@H]1SC(C)(C)[C@@H]2C(=O)O", "note": "(stereo not given in full) [Phenethicillin potassium salt] (20 µM)", "fold change of Putrescine concentration": 0.969},
      {"compound": "Cc1ccc(N(CC2=NCCN2)c2cccc(O)c2)cc1", "note": "[Phentolamine hydrochloride] (20 µM)", "fold change of Putrescine concentration": 1.05},
      {"compound": "CC1(C)O[C@@H]2C[C@H]3[C@@H]4C[C@H](F)C5=CC(=O)CC[C@]5(C)[C@H]4[C@@H](O)C[C@]3(C)[C@]2(C(=O)CO)O1", "note": "[Flurandrenolide] (20 µM)", "fold change of Putrescine concentration": 1.18},
      {"compound": "NS(=O)(=O)c1cc2c(cc1C(F)(F)F)NCNS2(=O)=O", "note": "[Hydroflumethiazide] (20 µM)", "fold change of Putrescine concentration": 1.06},
      {"compound": "Nc1nc(/C(=C/CC(=O)O)C(=O)N[C@@H]2C(=O)N3C(C(=O)O)=CCS[C@H]23)cs1", "note": "[Ceftibuten] (20 µM)", "fold change of Putrescine concentration": 0.79},
      {"compound": "O=C(O)Cc1ccc(-c2ccccc2)cc1", "note": "[Felbinac] (20 µM)", "fold change of Putrescine concentration": 1.03},
      {"compound": "Nc1nnc(-c2cccc(Cl)c2Cl)c(N)n1", "note": "[Lamotrigine] (20 µM)", "fold change of Putrescine concentration": 0.946},
      {"compound": "Nc1nc(=O)c2nc(CNc3ccc(C(=O)N[C@@H](CCC(=O)O)C(=O)O)cc3)cnc2[nH]1", "note": "[Folic acid] (20 µM)", "fold change of Putrescine concentration": 1.05},
      {"compound": "Nc1ccc(S(=O)(=O)NC(=O)c2ccccc2)cc1", "note": "[Sulfabenzamide] (20 µM)", "fold change of Putrescine concentration": 0.947},
      {"compound": "CCC(=O)O[C@]1(C(=O)SCF)[C@H](C)C[C@H]2[C@@H]3C[C@H](F)C4=CC(=O)C=C[C@]4(C)[C@@]3(F)[C@@H](O)C[C@@]21C", "note": "[Fluticasone propionate] (20 µM)", "fold change of Putrescine concentration": 0.994},
      {"compound": "CCOC(=O)[C@H](CCc1ccccc1)N[C@@H](C)C(=O)N1[C@H](C(=O)O)C[C@@H]2CCC[C@@H]21", "note": "[Ramipril] (20 µM)", "fold change of Putrescine concentration": 0.999},
      {"compound": "CO/N=C(\\C(=O)N[C@@H]1C(=O)N2C(C(=O)OCOC(=O)C(C)(C)C)=C(/C=C\\c3scnc3C)CS[C@H]12)c1csc(N)n1", "note": "[Cefditoren Pivoxil] (20 µM)", "fold change of Putrescine concentration": 0.864},
      {"compound": "NC[C@H]1O[C@H](O[C@H]2[C@H](O[C@@H]3O[C@H](CO)[C@@H](O)[C@H]3O)[C@@H](O)[C@H](N)C[C@@H]2N)[C@H](N)[C@@H](O)[C@@H]1O", "note": "[Ribostamycin sulfate salt] (20 µM)", "fold change of Putrescine concentration": 1.14},
      {"compound": "Brc1c(NC2=NCCN2)ccc2nccnc12", "note": "[Brimonidine L-tartrate] (20 µM)", "fold change of Putrescine concentration": 0.973},
      {"compound": "O=c1[nH]cnc2c1ncn2[C@H]1CC[C@@H](CO)O1", "note": "[Didanosine] (20 µM)", "fold change of Putrescine concentration": 1.14},
      {"compound": "NS(=O)(=O)Cc1noc2ccccc12", "note": "[Zonisamide] (20 µM)", "fold change of Putrescine concentration": 1.07},
      {"compound": "CN(C)CCC(c1ccc(Cl)cc1)c1ccccn1", "note": "(stereo not given) [Chlorpheniramine maleate] (20 µM)", "fold change of Putrescine concentration": 0.846},
      {"compound": "OCC(O)CN1CCN(c2ccccc2)CC1", "note": "(stereo not given) [Dropropizine] (20 µM)", "fold change of Putrescine concentration": 0.998},
      {"compound": "CC(=O)[C@H]1CC[C@H]2[C@@H]3CCC4=CC(=O)CC[C@]4(C)[C@H]3CC[C@]12C", "note": "[Progesterone] (20 µM)", "fold change of Putrescine concentration": 1.07},
      {"compound": "CC(C)(C)NC(=O)[C@@H]1CN(Cc2cccnc2)CCN1C[C@@H](O)C[C@@H](Cc1ccccc1)C(=O)N[C@H]1c2ccccc2C[C@H]1O", "note": "[Indinavir sulfate] (20 µM)", "fold change of Putrescine concentration": 1.02},
      {"compound": "c1ccc2c(c1)CCCC2C1=NCCN1", "note": "(stereo not given) [Tetrahydrozoline hydrochloride] (20 µM)", "fold change of Putrescine concentration": 1.04},
      {"compound": "O=[N+]([O-])c1ccc(O)c2ncccc12", "note": "[Nitroxoline] (20 µM)", "fold change of Putrescine concentration": "0.496 (active)"},
      {"compound": "COCC(=O)O[C@]1(CCN(C)CCCc2nc3ccccc3[nH]2)CCc2cc(F)ccc2[C@@H]1C(C)C", "note": "[Mibefradil hydrochloride] (20 µM)", "fold change of Putrescine concentration": 1.02},
      {"compound": "Nc1nc(Cl)nc2c1ncn2[C@H]1C[C@H](O)[C@@H](CO)O1", "note": "[Cladribine] (20 µM)", "fold change of Putrescine concentration": 0.684},
      {"compound": "CN(CCOc1ccc(CC2SC(=O)NC2=O)cc1)c1ccccn1", "note": "(stereo not given) [Rosiglitazone hydrochloride] (20 µM)", "fold change of Putrescine concentration": 1.17},
      {"compound": "C[C@@H](O)[C@H]1C(=O)N2C(C(=O)O)=C(S[C@@H]3CN[C@H](C(=O)N(C)C)C3)[C@H](C)[C@H]12", "note": "[Meropenem] (20 µM)", "fold change of Putrescine concentration": "0.278 (active)"},
      {"compound": "CNCCC=C1c2ccccc2C=Cc2ccccc21", "note": "[Norcyclobenzaprine] (20 µM)", "fold change of Putrescine concentration": 1},
      {"compound": "CCCCS(=O)(=O)N[C@@H](Cc1ccc(OCCCCC2CCNCC2)cc1)C(=O)O", "note": "[Tirofiban hydrochloride] (20 µM)", "fold change of Putrescine concentration": 0.994},
      {"compound": "OC[C@H]1O[C@@H](n2cnc3cncnc32)[C@H](O)[C@@H]1O", "note": "[Nebularine] (20 µM)", "fold change of Putrescine concentration": 0.795},
      {"compound": "CC1(C)S[C@@H]2[C@H](NC(=O)[C@H](N)c3ccccc3)C(=O)N2[C@H]1C(=O)O", "note": "[Ampicillin trihydrate] (20 µM)", "fold change of Putrescine concentration": "2.31 (active)"},
      {"compound": "Oc1ncnc2[nH]ncc12", "note": "[Allopurinol] (20 µM)", "fold change of Putrescine concentration": 1.09},
      {"compound": "CC(C)(C)c1ccc(C(=O)CCCN2CCC(OC(c3ccccc3)c3ccccc3)CC2)cc1", "note": "[Ebastine] (20 µM)", "fold change of Putrescine concentration": 1.02},
      {"compound": "CCOC(N)=O", "note": "[Urethane] (20 µM)", "fold change of Putrescine concentration": 1.02}
    ]}
  ]
}
